High-throughput results deposited in PubChem BioAssay by National Center for Advancing Translational Sciences (NCATS).
Hits are enriched below; roughly 5.5% of the tested compounds scored in any of these assays.
Six1-Eya2 blk = blocks human Six1 binding to Eya2 | AlphaScreen GST-Six1/His-Eya2 binding, biochemical; active compounds read low | activity change, % (no concentration beside the values) | hit rate 0.56% among 360,000 | AID 651725; in the data active means activity change below about -65%; inconclusive means mostly about -30% to -63%; further: on the % scale 0 is the no-effect control and ±100 the full control effect
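Compounds are tested against tagged Six1 and Eya2 proteins bridged by glutathione donor and nickel acceptor beads; after a one-hour incubation at 37 °C without light, AlphaScreen emission is recorded.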
CtBP-E1A inh = inhibitors of CtBP/E1A interaction; AID 651724; activity change, % (test concentration not listed); hit rate 0.49% among 340,000; AlphaScreen GST-E1A/His-CtBP binding, 1536-well; active compounds read low; in the data active means activity change below about -65%; inconclusive means mostly about -30% to -63%; further: on the % scale 0 is the no-effect control and ±100 the full control effect
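Protein mix (5X: 125 nM each GST-E1A, His-CtBP) was incubated with pinned compound 2 h at 37 deg C in dark, in 50 mM Tris pH 8.0 buffer with 300 mM NaCl. Glutathione donor and nickel acceptor beads followed; AlphaScreen signal read after 1 h.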
CBFb RUNX1 block = CBF-beta/RUNX1 interaction disruption. AID 1477. Q01196+Q13951. 230,000 tested, under 10 active. AlphaScreen CBFb-His/RUNX1-biotin binding, biochemical. Potency, µM (doses to about 59.8 µM), without a hit: top-dose activity, negative = inhibition, actives largely listed as inhibitors; further: % of control where 0% means no effect
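Interaction loss through any mechanism counts as activity. Pre-formed complex of His-CBF-beta and biotin-RUNX1 (30 nM apiece) is incubated with compound 15 min, then with 50 ng nickel and 50 ng streptavidin beads for 90 min before AlphaScreen detection.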
VP16 counter = Gal4-VP16 reporter inhibition counter-screen; AID 2546; Drosophila S2 Gal4-VP16 UAS-luciferase, luminescence, 20 h; Potency, µM (titrated, usually from 53.6 µM), without a hit: at the top dose activity, negative = inhibition, most hits filed as inhibitors; hit rate 3.5% among 310,000;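 further: Gal4-VP16 expression switched on by copper sulfate through the metallothionein promoter; potency means the concentration at half of the fitted maximal effect; on the % scale 0 is the no-effect control and ±100 the full control effect; nearly all actives have a fitted effect of over 50% in size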
MBNL1-CUG inh = blocks human MBNL1 binding to CUG repeat RNA. Q9NR56. hit rate 0.036% among 280,000. TR-FRET MBNL1-His/biotin-(CUG)12 binding, 665/545 ratio. AID 2675. Potency, µM (highest dose often 57.5 µM), for inactives: at the top dose activity change, negative = inhibition, hits mostly inhibitors; active means well fitted inhibition curve with a large enough effect in the signal ratio, with a control signal flat, not every such curve was filed as active; inconclusive means small, poorly fitted or top-dose-only effect, or effect the other way, or a change in a side signal; inactive means no such curve, though single readings can be large or run the other way; the % refers to the signal ratio; further: potency means the concentration at half of the fitted maximal effect; on the % scale 0 is the no-effect control and ±100 the full control effect
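His-tagged MBNL1 binding to biotinylated (CUG)12 RNA was measured by TR-FRET using terbium anti-His antibody (0.055 ng/ul final) and streptavidin-XL665 (5 nM final). Compounds were titrated 92 nM to 58 uM; 60 min at room temperature.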
RORg inh = inhibitors of mouse ROR gamma transcriptional activity; Drosophila S2 Gal4-RORgamma UAS-luciferase reporter, 20 h; Potency, µM (doses to about 53.6 µM), for inactives: at the top dose activity change, negative = inhibition, actives largely listed as inhibitors; hit rate 5.4% among 310,000; AID 2551; further: potency means the concentration at half of the fitted maximal effect; on the % scale 0 is the no-effect control and ±100 the full control effect; nearly all actives have a fitted effect of over 60% in size
Target sequence (P51450 whole entry, looked up, the tested form may be a part): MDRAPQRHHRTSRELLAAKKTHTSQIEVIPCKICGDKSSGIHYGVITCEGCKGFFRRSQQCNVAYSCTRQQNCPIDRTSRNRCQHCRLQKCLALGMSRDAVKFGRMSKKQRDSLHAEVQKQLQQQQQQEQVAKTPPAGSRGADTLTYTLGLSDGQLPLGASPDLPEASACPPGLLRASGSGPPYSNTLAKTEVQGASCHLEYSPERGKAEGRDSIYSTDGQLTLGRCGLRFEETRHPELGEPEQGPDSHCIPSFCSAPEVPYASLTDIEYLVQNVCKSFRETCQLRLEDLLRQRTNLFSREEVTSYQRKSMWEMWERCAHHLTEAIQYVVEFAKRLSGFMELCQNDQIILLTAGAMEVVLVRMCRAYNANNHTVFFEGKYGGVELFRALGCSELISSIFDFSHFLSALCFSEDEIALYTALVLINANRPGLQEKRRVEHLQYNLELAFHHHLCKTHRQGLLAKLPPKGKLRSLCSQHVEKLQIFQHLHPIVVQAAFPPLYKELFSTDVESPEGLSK
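Stably transfected Drosophila Schneider cells are the test system, with ROR gamma fused to Gal4 and luciferase under UAS control; luminescence is read after 20 hr of 700 uM copper sulfate induction at ambient temperature.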
* hit, by the source's call; ? = inconclusive; . = no result given; [ ] = dose if it differs, or a comment. Unless noted, the call rests on the fitted dose curve; in most records, active means well fitted curve in the direction sought with a large enough effect; inconclusive means small, poorly fitted or top-dose-only effect, or another doubt; inactive means no such curve, though single readings can be large; an effect the other way counts as inactive or inconclusive.

SMILES	Six1-Eya2 blk	CtBP-E1A inh	CBFb RUNX1 block	VP16 counter	MBNL1-CUG inh	RORg inh
COc1ccccc1CNC(=S)Nc1ccc(F)cc1	-3	-1	.	6.3µM*	-6%	7.9µM*
Cc1cc(Br)ccc1NC(=O)CNC(=O)CN(C)Cc1nc2ccccc2c(=O)[nH]1	3	9	5%	-30%	-5%	13µM*
O=C(CNS(=O)(=O)c1ccccc1)N1CCc2ccccc2C1	1	-6	.	19%	3%	-16%[1.91 µM]
Cc1onc(-c2ccccc2)c1C(=O)NC(=S)NNC(=O)c1ccccc1O	-85*	7	.	-27%	-14%	-14%
O=C(Oc1cccc(C(=S)N2CCOCC2)c1)c1cc([N+](=O)[O-])cc([N+](=O)[O-])c1	-8	-2	8%	-1%	?	-10%
CC[n+]1ccc(/C=C/c2c[nH]c3ccccc23)cc1	1	3	.	13µM*	?	15%
Cc1c(C(=O)NCc2ccc(F)cc2)sc(=O)n1Cc1ccccc1	-10	2	.	.	.	.
CCc1ccc2c(c1)cc(CN(C(=S)Nc1cccc(C)c1)C1CC1)c1nnnn12	0	1	-1%	10%	-5%	6.3µM*
Cc1ccc(C)c(NC(=S)N2CCCCCC2)c1	1	10	2%	?	-9%	13µM*
C[C@H]1CN([C@@H](C)CO)C(=O)CCCn2cc(nn2)CO[C@@H]1CN(C)C(=O)c1ccncc1	18	25	.	.	.	.
NC(=O)COn1c(SCC(N)=O)nc2ccccc2c1=O	0	14	23%	1%	-4%	9%
Cc1ccc2c(c1)N(CC(=O)NCCCN1CCOCC1)C(=O)c1cccnc1O2	3	1	.	-3%	0%	-21%
N#C/C(=C/c1ccc(N2CCCCCC2)o1)c1ccc(Cl)cc1	-9	-6	-5%	7.1µM*	-16%	7.1µM*
Cc1cc(C)nc(Nc2nc(-c3ccccc3)cs2)n1	-8	.	.	?	-5%	4.5µM*
O=C(c1ccc(NS(=O)(=O)c2ccc(F)cc2)cc1)N1CCOCC1	4	4	.	.	.	.
COc1ccccc1/C=C/C=N/n1c(-c2ccco2)n[nH]c1=S	-2	-1	-5%	2%	.	0.63µM*
Cc1c2ccccc2c(CSC(=N)N)c2ccccc12	.	.	5%	?	.	11µM*
CCc1nnc(NC(=O)CSc2nnc(-c3ccc(OC)cc3)n2C)s1	-6	-2	9%	14%	-5%	?
CC1CCCC(NC(=O)C2CCN(S(=O)(=O)c3cnc[nH]3)CC2)C1C (stereo unspecified)	3	3	.	3%	-8%	-1%
CC(/C=C/c1ccccc1F)=N\NC(=O)c1ccccc1	0	0	4%	7.1µM*	18%	3.2µM*
COc1ccc(S(=O)(=O)N2CCCCCC2)cc1C(=O)NCCOc1ccc(C)cc1	-2	-6	.	.	.	.
Cn1c(NCc2ccccc2F)nc2cc(-c3cccc(Cl)c3)sc2c1=O	11	5	.	.	.	.
COC(=O)C1=C(C)N(Cc2ccccc2)C(=S)N[C@H]1c1ccc(Br)cc1	-21	-10	.	13µM*	-2%	3.5µM*
O=C(Nc1ccc(F)cc1F)c1cncc(Br)c1	4	6	-1%	-19%	-2%	-2%
O=C(Oc1ccc(Br)cc1C(=S)N1CCCCC1)c1cc([N+](=O)[O-])cc([N+](=O)[O-])c1	-4	-2	-4%	-1%	?	18µM*
SMILES	Six1-Eya2 blk	CtBP-E1A inh	CBFb RUNX1 block	VP16 counter	MBNL1-CUG inh	RORg inh
CCCCOCC(O)CCc1n[nH]c(=S)n1-c1ccccc1 (stereo unspecified)	2	13	6%	-6%	-19%	-45%
COc1ccccc1C(=O)NC(=O)COC(=O)CNC(=O)c1ccccc1	-2	8	.	.	.	.
NC(=S)N/N=C/c1ccc(Br)o1	0	.	-4%	?	17%	3.5µM*
CN(C)S(=O)(=O)c1ccc(N2CCCC2)c(C(=O)NNC(=O)COc2ccccc2F)c1	2	-4	.	.	.	.
COCCN(Cc1ccccc1)C(=O)C1CCN(S(=O)(=O)c2ccc3c(c2)OCCO3)CC1	3	.	.	.	.	.
Cc1ccc(C)c(NC(=O)C(Sc2nc3ccc(C)cc3[nH]2)c2ccccc2)c1 (stereo unspecified)	-13	1	-4%	?	.	?
CN(C)C(=O)c1ccc2c(c1[N+](=O)[O-])C(=O)c1ccccc1C2=O	-21	-17	-3%	3.5µM*	?	2.2µM*
N#Cc1ccc(CN2CCC3(CC2)CCN(C(=O)c2cc(C(F)(F)F)cc(C(F)(F)F)c2)CC3)cc1	.	.	.	-9%	.	36%
Cc1cc(Cl)cc(C)c1OCC(=O)N1CCN(c2ncccn2)CC1	0	7	.	.	.	.
Cc1nc2ccccn2c1C(=O)N/N=C/c1cc(C)n(-c2ccc(Br)cc2)c1C	-20	?	-23%	?	6%	11µM*
N=c1n(CC(=O)c2cccc([N+](=O)[O-])c2)c2ccccc2n1Cc1ccccc1	10	10	-10%	?	8%	7.1µM*
O=C(N/N=C/c1cc2c(cc1Cl)OCO2)c1cccc(Br)c1	-12	-13	.	-7%	1%	-4%
CCC(NC(=O)CC[C@H]1O[C@@H](n2cc(C)c(=O)[nH]c2=O)C[C@@H]1O)c1ccccc1 (stereo partly specified)	-1	4	.	.	.	.
S=c1[nH]nc(CN2CCCCC2)n1Cc1ccccc1	1	5	-14%	18µM*	-3%	3.2µM*
CC(C)C(N)c1csc(Nc2ccccn2)n1 (stereo unspecified)	-83*	-91*	.	.	.	.
CCCCCCCn1c(=O)c(C(=O)OC)c(N)c2ccccc21	-11	-2	4%	1.3µM*	-3%	1.8µM*
COc1ccc(C(=O)CC(=O)C(=O)Nc2c(C)cccc2C)cc1	-11	.	.	5.6µM*	11%	6.3µM*
Cc1ccccc1C(=O)Nc1nnc(SC(C)C)s1	6	-19	-10%	0%	.	2.5µM*
CCOC(=O)c1c(NC(=O)CSc2nncs2)sc(C)c1-c1ccccc1	-19	-27	11%	0.45µM*	.	-25%
CC12CCC(C(=O)N(CSC(=S)N/N=C\c3ccccc3Cl)C1=O)C2(C)C (stereo unspecified)	?	?	9%	0%	1%	?
C=CCNC(=S)N(C1CCCCC1)C1CCCCC1	28	0	-1%	2%	-4%	10µM*
CC12CCC=CC1C(c1cccc([N+](=O)[O-])c1)N(Cc1ccccc1)C2=O (stereo unspecified)	.	.	-30%	-6%	.	?
